# Results taken from PubChem BioAssay (Tox21).
# Results filed as inconclusive are left out. Entries that show only a call come without a potency. Active and inactive are the calls of the source. Calls come from the whole dose curve; as a rule, active = well fitted cell-killing curve with a large enough effect in the repeat runs; inconclusive = weak or mixed curves, or effect the other way; inactive = flat fitted curve, though single readings scatter.
# Assay: cAMP Responsive Elements (CRE) small molecule antagonists, cell-based qHTS assay: qHTS cell viability counter screen (AID 2060913); note: nearly all actives have a fitted effect of over 40% in size
# Settings: CRE-bla HEK293T viability, CellTiter-Glo luminescence, 5 h; series mostly up to 92.4 µM
# Summary of the method: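 Cytotoxicity read in the same wells as the CRE-bla HEK293T antagonist assay: after 3 h compound with 0.25 uM NKH477 final and 2 h beta-lactamase substrate, CellTiter-Glo luminescence measured.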
# Potency is the fitted concentration of half-maximal effect.
row,Compound,Potency
1,Cc1ccnc(NS(=O)(=O)c2ccc(N)cc2)n1,inactive
2,CC[C@H]1OC(=O)[C@H](C)[C@@H](O[C@H]2C[C@@](C)(OC)[C@@H](O)[C@H](C)O2)[C@H](C)[C@@H](O[C@@H]2O[C@H](C)C[C@H](N(C)C)[C@H]2O)[C@](C)(O)C[C@@H](C)/C(=N\OCOCCOC)[C@H](C)[C@@H](O)[C@]1(C)O,inactive
3,CCCCNc1ccc(C(=O)OCCOCCOCCOCCOCCOCCOCCOCCOCCOC)cc1,inactive
4,Cc1[nH]cnc1-c1ccc(Cl)cc1,inactive
5,CC(=O)Oc1cccc(O)c1,inactive
6,CCCN(CCC)S(=O)(=O)c1ccc(C(=O)O)cc1,inactive
7,Clc1ccc2n[nH]nc2c1,inactive
8,CC(C)CC=O,inactive
9,NC(=O)c1cnccn1,inactive
10,OCC(CO)(CBr)CBr,inactive
11,CCOC(=O)[C@H](CCc1ccccc1)N[C@H]1CS[C@H](c2cccs2)CN(CC(=O)O)C1=O,inactive
12,CCCCc1ccc2c(n1)[C@@H](c1ccc(OC)cc1C[C@H](C)C(=O)O)[C@H](C(=O)O)[C@H]2c1ccc2c(c1)OCO2,inactive
13,C=CCCCCCC,inactive
14,O=C1CCCCO1,inactive
15,O=C(CCCN1CCC(O)(c2ccc(Br)cc2)CC1)c1ccc(F)cc1,inactive
16,CCCCN1C(=O)c2ccccc2C1=O,inactive
17,O=C(/C=C/c1ccccc1)OC/C=C/c1ccccc1,inactive
18,CCO[Si](CCCN=C=O)(OCC)OCC,inactive
19,C[C@]12CCC(=O)C=C1CC[C@@H]1[C@@H]2C(=O)C[C@@]2(C)[C@H]1CC[C@]2(O)C(=O)CO,inactive
20,OC1(c2ccc(Cl)c(C(F)(F)F)c2)CCN(CCCC(c2ccc(F)cc2)c2ccc(F)cc2)CC1,29.8 µM (active)

row,Compound,Potency
1,CSc1ccc(O)cc1C,inactive
2,CC(C)CCCC(C)CC=O (stereo not given),inactive
3,CCC(=O)O[C@@H]1C[C@H]2CC[C@]1(C)C2(C)C,inactive
4,O=C(O)c1c(O)c(-c2ccccc2)nc2ccccc12,inactive
5,Cc1ccc(Nc2c(F)cccc2Cl)c(CC(=O)O)c1,inactive
6,Cc1ccc(S(=O)(=O)NC(=O)NN2CC3CCCC3C2)cc1 (stereo not given),inactive
7,CC(C)=O,inactive
8,CCC(C)c1nccnc1OC (stereo not given),inactive
9,CCCC[P+](CCCC)(CCCC)CCCC,inactive
10,CN(C)CCN1C(=O)c2ccccc2N(C)c2ccccc21,inactive
11,NCCCN(CCO)CCO,inactive
12,CC(C(=O)O)c1cccc(Oc2ccccc2)c1 (stereo not given),inactive
13,C=CCOCC(O)CCl (stereo not given),inactive
14,CC1(C)CC(O)CC(C)(C)N1[O],inactive
15,Brc1ccc(Br)c(Br)c1,inactive
16,CCN(CC)c1ccc(C(=C2C=CC(=[N+](CC)CC)C=C2)c2ccc(S(=O)(=O)O)cc2S(=O)(=O)[O-])cc1,27.3 µM (active)
17,OC(Cn1cncn1)(Cn1cncn1)c1ccc(F)cc1F,inactive
18,CC(N)=O,inactive
19,CC1=CC(=O)CC(C)(C)C1(O)/C=C/C(C)=C\C(=O)O (stereo not given),inactive
20,CC(C)CNCC(C)C,inactive
